Screening data deposited in PubChem by National Center for Advancing Translational Sciences (NCATS).
The list is not random: actives were taken first. Their share in the collection is about 1.3%.
Pin1 inhibitor: qHTS Assay to Find Inhibitors of Pin1 | Pin1 FP peptide displacement, HiFluor488, 10 min | 390,000 compounds, 0.009% hits | Potency, µM (highest dose often 115 µM), for the others: top-dose activity, negative = inhibition, hits mostly inhibitors | AID 504891, 2011 | Peptidyl-prolyl cis-trans isomerase NIMA-interacting 1 (Homo sapiens), Q13526; active = well fitted inhibition curve with a large enough effect in the polarisation, with a control signal flat, not every such curve was filed as active; inconclusive = small, poorly fitted or top-dose-only effect, or effect the other way, or a change in a side signal; inactive = no such curve, though single readings can be large or run the other way; the % refers to the polarisation; also: potency is read from the fitted curve at half-maximal effect
Target sequence (Q13526 whole entry, looked up): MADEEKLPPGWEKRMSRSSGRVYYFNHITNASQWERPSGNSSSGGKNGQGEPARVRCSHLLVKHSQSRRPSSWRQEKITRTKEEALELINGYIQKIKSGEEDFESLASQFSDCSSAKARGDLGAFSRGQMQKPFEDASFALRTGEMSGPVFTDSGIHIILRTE
rTrxR1 inhibitor: qHTS Assay for Inhibitors of Mammalian Selenoprotein Thioredoxin Reductase 1 (TrxR1): qHTS; Potency, µM (top dose mostly 114 µM), for inactives: top-dose activity change, negative = inhibition, usual class: inhibitors; recombinant rTrxR1, NADPH fluorescence consumption, selenite substrate; 390,000 compounds, 1% hits; Thioredoxin reductase 1, cytoplasmic (Rattus norvegicus), O89049; AID 588453, 2011; also: potency is read from the fitted curve at half-maximal effect; nearly all actives have a fitted effect of over 65% in size
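Rat TrxR1 (90 nM in the dispensed reagent) was pre-reduced with 400 uM NADPH for 5 min at room temperature, then incubated with compound for 15 min. After 400 uM selenite was added, NADPH fluorescence (Ex 340/Em 450 nm) was followed for 8 min.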
GALK inhibitor: qHTS Assay for Inhibitors of Human Galactokinase (GALK); Purified GALK, Kinase-Glo residual ATP luminescence; Potency, µM (series often up to 57.5 µM), for inactives: top-dose activity change, negative = inhibition, most hits filed as inhibitors; 270,000 compounds, 0.007% hits; also: potency is read from the fitted curve at half-maximal effect
Target sequence (P51570 whole entry, looked up): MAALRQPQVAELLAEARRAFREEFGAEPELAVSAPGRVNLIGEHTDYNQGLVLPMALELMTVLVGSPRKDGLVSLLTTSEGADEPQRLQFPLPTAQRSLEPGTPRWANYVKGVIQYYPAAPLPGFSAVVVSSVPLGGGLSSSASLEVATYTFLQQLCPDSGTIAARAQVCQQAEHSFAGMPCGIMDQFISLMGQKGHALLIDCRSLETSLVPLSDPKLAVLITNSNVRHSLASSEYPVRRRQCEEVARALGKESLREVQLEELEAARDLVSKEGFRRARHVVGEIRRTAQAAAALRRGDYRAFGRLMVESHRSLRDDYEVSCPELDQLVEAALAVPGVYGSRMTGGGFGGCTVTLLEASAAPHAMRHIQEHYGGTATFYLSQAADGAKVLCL
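5 nM enzyme, 35 uM ATP, 100 uM galactose, 20 mM HEPES pH8.0, 5 mM MgCl2; 1 h RT; residual ATP by Kinase-Glo Plus luminescence, qHTS format.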
TrxR1 substrate: qHTS Assay for Substrates of Mammalian Selenoprotein Thioredoxin Reductase 1 (TrxR1): qHTS; Thioredoxin reductase 1, cytoplasmic (Rattus norvegicus), O89049; purified TrxR1 substrate turnover, NADPH consumption readout; Potency, µM (titrated, usually from 114 µM), inactives show at the highest dose activity change, negative = substrate turnover; 390,000 compounds, 0.01% hits; AID 588456, 2011; also: potency is read from the fitted curve at half-maximal effect; nearly all actives have a fitted effect of over 50% in size
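Rat TrxR1, dispensed at 90 nM, was prereduced with 400 uM NADPH (final) for 5 min at ~22 deg C, then incubated with compound 15 min before 400 uM selenite. A first-read NADPH fluorescence drop versus no-compound background flagged substrates.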
GCN5L2 inh: qHTS Assay for Inhibitors of GCN5L2; Histone acetyltransferase KAT2A (Homo sapiens), Q92830; GCN5L2 HAT assay, ThioGlo1 CoA-SH fluorescence; Potency, µM (highest dose often 58.9 µM), for inactives: top-dose activity change, negative = inhibition, hits mostly inhibitors; 390,000 compounds, 0.21% hits; AID 504327, 2011; also: potency is read from the fitted curve at half-maximal effect
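Compounds, pin-transferred from DMSO stocks, meet 20nM GCN5L2 for 15 min before the reaction begins with H3(1-25) peptide (75uM) and acetyl-CoA (70uM). Thiol-reactive ThioGlo1 reports CoA release over 20 min at room temperature.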
Giardia kill: Small Molecules that selectively kill Giardia lamblia: qHTS; Giardia lamblia trophozoite viability; activity change, % at 7.66 µM, hits read low; 340,000 compounds, 0.15% hits; in the data active = activity change below about -80%; inconclusive = between about -30% and that limit;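 also: parasites exposed to compound for two days anaerobically before the ATP read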
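Luminescent ATP signal served as the viability read-out, measured 15-30 min after adding ATP detection reagent to trophozoites that had been incubated with compounds for 48 hrs at 37 deg C anaerobically at 100 cells/well.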
An asterisk follows results filed as active; ! = a repeat was not active; [ ] = remark or other dose. Unless noted, calls follow the shape of the dose curve; as a rule, active = well fitted curve in the direction sought with a large enough effect; inconclusive = small, poorly fitted or top-dose-only effect, or another doubt; inactive = no such curve, though single readings can be large; an effect the other way counts as inactive or inconclusive. % is scaled to controls: 0 for no effect and ±100 for the full control effect.

For OC1c2ccccc2N=C2CCCN21 (stereo not given) the results were GCN5L2 inh 3.1%.
`CCOc1ccccc1CNC(=O)CSc1n[nH]c(-c2ccccc2Cl)n1` gave Pin1 inhibitor -0.8%, rTrxR1 inhibitor 15.1%[57.1 µM], TrxR1 substrate -1.1%[57.1 µM] and GCN5L2 inh 3.4%.
`Cc1ccccc1-c1ccc2ncnc(NCCN3CCOCC3)c2c1` gave GCN5L2 inh -23.6%.
`Cc1ccc(/C=C/C(=O)OC(C)C(=O)Nc2ccc(Cl)cn2)o1` (stereo not given) gave Pin1 inhibitor 1.5%, rTrxR1 inhibitor 14.1µM*, GALK inhibitor 0.2%, TrxR1 substrate 0.5%, GCN5L2 inh -0.8% and Giardia kill -17.9.
For COc1ccc(-n2nc([N+](=O)[O-])c(=NCCc3ccc(C)cc3)n2O)cc1 the results were Pin1 inhibitor -6.0%, rTrxR1 inhibitor 10.5%, GALK inhibitor 1.2%, TrxR1 substrate -0.2%, GCN5L2 inh -9.3% and Giardia kill -92.9*.
For CCOc1ccc(C2c3c(oc4ccccc4c3=O)C(=O)N2CCCN2CCOCC2)cc1OCC (stereo not given) the results were Pin1 inhibitor 3.1%, rTrxR1 inhibitor inconclusive, GALK inhibitor -0.1%, TrxR1 substrate 2.0%, GCN5L2 inh -12.3% and Giardia kill 9.3.
`CN(C)c1ccc(CNC(=O)CN2CCSc3ccc(S(=O)(=O)N(C)C)cc32)cc1` gave Pin1 inhibitor -7.1%, rTrxR1 inhibitor 13.3%[57.1 µM], TrxR1 substrate -4.4%[57.1 µM] and GCN5L2 inh -10.4%.
For Nc1ccc(N2CCN(c3ncc(C(F)(F)F)cc3Cl)CC2)c(C(F)(F)F)c1 the results were Pin1 inhibitor 0.0%, rTrxR1 inhibitor -3.6%, TrxR1 substrate -14.4% and GCN5L2 inh -19.6%.
For CC(=O)N(C1=C(Cl)C(=O)c2ccccc2C1=O)C1CCCCC1 the results were Pin1 inhibitor 0.3%, rTrxR1 inhibitor inconclusive, GALK inhibitor 3.2%, TrxR1 substrate -8.1%[57.1 µM], GCN5L2 inh 31.6µM* and Giardia kill -13.0.
`Cc1cc(-c2ccc(N=Nc3ccc4c(S(=O)(=O)O)cc(S(=O)(=O)O)c(N)c4c3O)c(C)c2)ccc1N=Nc1ccc2c(S(=O)(=O)O)cc(S(=O)(=O)O)c(N)c2c1O` gave GCN5L2 inh 3.16µM*.
For Cc1ccc(NC(=O)CN2CCCN(S(=O)(=O)c3ccc(Br)s3)CC2)cc1 the results were Pin1 inhibitor 11.0%, rTrxR1 inhibitor 70.8µM*, GALK inhibitor 1.5%, TrxR1 substrate -8.6%, GCN5L2 inh 3.6% and Giardia kill 4.4.
CC(C)(C)n1ncc2c(=O)n(Cc3c(Cl)cccc3Cl)cnc21 was read as rTrxR1 inhibitor 6.2% and TrxR1 substrate -0.6%.
CCCS(=O)(=O)c1nc(S(=O)(=O)c2ccc(C)cc2)c(NCc2ccccn2)s1 was read as Pin1 inhibitor -1.1%, rTrxR1 inhibitor 20µM*, GALK inhibitor 1.0%, TrxR1 substrate 1.4%, GCN5L2 inh -3.8% and Giardia kill -6.5.
CC(C)c1ccc(S(=O)(=O)/N=C2/C=C(Sc3ncn[nH]3)C(=O)c3ccccc32)cc1 was read as rTrxR1 inhibitor inconclusive, GALK inhibitor -9.0%, TrxR1 substrate 14.1µM*, GCN5L2 inh inconclusive and Giardia kill -7.7.
COc1cccc(C2c3c(ncn(-c4cccc(C#N)c4)c3=N)Oc3ccc4ccccc4c32)c1 (stereo not given) was read as Pin1 inhibitor 19.4%.
For C=C1C=CS(=O)(=O)N(Cc2ccccc2)C1 the results were Pin1 inhibitor -2.2%, rTrxR1 inhibitor 35.5µM*, TrxR1 substrate 8.3% and Giardia kill -5.9.
`COc1cccc(C(=O)C(C#N)=C(SC)SC)c1` gave Pin1 inhibitor -6.7%, rTrxR1 inhibitor 20µM*, GALK inhibitor -0.9%, TrxR1 substrate -0.6%, GCN5L2 inh -4.0% and Giardia kill 10.2.
CC(C)(C)c1ccc(C(=O)NCC(=O)OC(C(=O)Nc2cc(C(F)(F)F)ccc2Cl)c2ccccc2)cc1 (stereo not given) was read as Pin1 inhibitor 0.1%.
Screening COc1ccc(NC(=O)C(OC(=O)CNC(=O)c2ccccc2)c2ccccc2)cc1Cl (stereo not given) returned Pin1 inhibitor 1.6%.
C#CC(=O)N(c1ccc(OC)c(OC)c1)C(C(=O)NC1CCCC1)c1cccs1 (stereo not given) was read as Pin1 inhibitor -18.3%, rTrxR1 inhibitor 3.16µM*, GALK inhibitor -5.0%, TrxR1 substrate 0.6%, GCN5L2 inh -1.8% and Giardia kill 1.9.
For CSC(SC)=C(C#N)C(=O)c1ccccc1 the results were Pin1 inhibitor -4.6%, rTrxR1 inhibitor 17.8µM*, TrxR1 substrate 4.3%[57.1 µM], GCN5L2 inh -2.6% and Giardia kill -5.0.
COc1ccc(CN(C(=O)c2ccco2)c2ccc(Br)cc2)cc1OC was read as Pin1 inhibitor -2.4%, rTrxR1 inhibitor 0.5%[57.1 µM], GALK inhibitor 3.0%, TrxR1 substrate 4.6%[57.1 µM], GCN5L2 inh -3.5% and Giardia kill 9.6.
Screening CCOC(=O)c1ccc(N2C(=O)C=CC2=O)cc1 returned Pin1 inhibitor 8.5%, rTrxR1 inhibitor 8.91µM*, GALK inhibitor -0.2%, TrxR1 substrate 8.9%, GCN5L2 inh inconclusive and Giardia kill -16.9.
Screening O=c1cc(C23CC4CC(CC(C4)C2)C3)[nH][nH]1 returned Pin1 inhibitor -5.1%, rTrxR1 inhibitor 14.1µM*, GALK inhibitor -1.7%, TrxR1 substrate 9.0% and Giardia kill 12.1.
`COC(=O)C1=C(O)/C(=C\c2cc(C)n(-c3ccccc3F)c2C)N=C1C` gave Pin1 inhibitor inconclusive, rTrxR1 inhibitor 15.8µM*, GALK inhibitor -0.3%, TrxR1 substrate -0.6%, GCN5L2 inh -3.3% and Giardia kill 15.7.
Screening COc1ccc(C(c2c(C)[nH]n(C(N)=S)c2=O)C(C#N)C#N)cc1 (stereo not given) returned Pin1 inhibitor -5.8%, rTrxR1 inhibitor inconclusive, GALK inhibitor -2.7%, TrxR1 substrate -25.8%[11.4 µM], GCN5L2 inh 1.6% and Giardia kill 2.7.
Screening CC(C)=CC[C@@H](O)C1=CC(=O)c2c(O)ccc(O)c2C1=O returned GCN5L2 inh 25.1µM*.
For CCc1ccc(NCc2cc3ccc(OC)cc3n(CC(=O)Nc3cccc(Cl)c3C)c2=O)cc1 the results were Pin1 inhibitor -7.8%, rTrxR1 inhibitor 24.4%, TrxR1 substrate 3.4% and GCN5L2 inh -3.7%.
Screening O=C(NCc1ccc(Cl)cc1)c1ccc2c(c1)N(Cc1ccccc1F)C(=O)c1ccccc1S2=O (stereo not given) returned Pin1 inhibitor inconclusive, rTrxR1 inhibitor 34.6%, TrxR1 substrate 6.0% and GCN5L2 inh -5.5%.
For Oc1c(C(Nc2cccc(C(F)(F)F)c2)c2cccnc2)ccc2cccnc12 (stereo not given) the results were Pin1 inhibitor -8.5%, rTrxR1 inhibitor 14.1µM*, GALK inhibitor 1.1%, TrxR1 substrate -13.7%, GCN5L2 inh -5.9% and Giardia kill -5.3.
